Results taken from PubChem BioAssay AID602292 (National Center for Advancing Translational Sciences (NCATS), 2012).
The campaign covered roughly 1,300 compounds. About 380 (29%) were called active. About 37% were inconclusive and are not listed. The call rests on the fitted dose curve; in most records, active means well fitted inhibition curve with a large enough effect; inconclusive means small, poorly fitted or top-dose-only effect; inactive means flat fitted curve, though single readings scatter. The list shows a part of the results.

These compounds were tested against Thyrotropin receptor (Homo sapiens) (UniProt P16473) (assay: qHTS for antagonists of the Thyroid Stimulation Hormone Receptor: Hit Validation in Primary Screen). Settings: TSHR-expressing cells, cAMP antagonist mode; series mostly up to 58 µM; activity change, negative = inhibition: at the top concentration.
How it was run: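 TSHR-expressing cells were pretreated with compound, then stimulated with TSH at EC80 (4nM final) for 2 hours at 37 deg C. Cellular cAMP measured by competitive HTRF (anti-cAMP cryptate, cAMP-d2) after 30 min at room temperature.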
Further: nearly all actives have a fitted effect of over 80% in size.
On the % scale 0 is the no-effect control and ±100 the full control effect; potency means the concentration at half of the fitted maximal effect.
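Wherever activity change, negative = inhibition is given: cAMP by competitive HTRF where cellular cAMP lowers the 665 nm FRET signal.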

Chain of Thyrotropin receptor (Homo sapiens) (P16473 whole entry, looked up): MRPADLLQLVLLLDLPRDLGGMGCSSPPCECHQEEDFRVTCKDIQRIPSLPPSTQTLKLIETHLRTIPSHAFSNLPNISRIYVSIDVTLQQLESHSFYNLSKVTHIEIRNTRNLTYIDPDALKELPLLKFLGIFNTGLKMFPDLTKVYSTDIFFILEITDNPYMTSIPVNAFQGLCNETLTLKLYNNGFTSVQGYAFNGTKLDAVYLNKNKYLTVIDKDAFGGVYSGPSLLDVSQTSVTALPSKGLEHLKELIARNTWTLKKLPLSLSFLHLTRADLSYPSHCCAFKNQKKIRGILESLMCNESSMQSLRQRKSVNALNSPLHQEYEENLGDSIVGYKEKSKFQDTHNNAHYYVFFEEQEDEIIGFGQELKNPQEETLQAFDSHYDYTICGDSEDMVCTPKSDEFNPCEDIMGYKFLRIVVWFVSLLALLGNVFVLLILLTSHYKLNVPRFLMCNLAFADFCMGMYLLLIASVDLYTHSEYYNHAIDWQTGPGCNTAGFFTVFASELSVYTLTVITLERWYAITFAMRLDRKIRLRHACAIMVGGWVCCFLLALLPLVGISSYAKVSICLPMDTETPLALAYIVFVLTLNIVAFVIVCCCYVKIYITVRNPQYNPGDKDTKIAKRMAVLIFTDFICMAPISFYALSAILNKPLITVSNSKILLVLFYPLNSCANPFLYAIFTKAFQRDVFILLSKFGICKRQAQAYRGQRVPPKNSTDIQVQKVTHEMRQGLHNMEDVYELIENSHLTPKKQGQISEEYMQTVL

Activity change, negative = inhibition, inactive:
O=C(/C=C/c1ccc(OCCCF)cc1)Nc1ccnc(-c2ccncc2)n1 -6.83%
CC(C)c1cc(=O)n2[nH]c(SCc3ccccc3)nc2n1 -0.807%
O=c1[nH]c(C2CCN(S(=O)(=O)c3cccc(Cl)c3)CC2)nc2c1nnn2Cc1ccccc1 -3.4%
CCNC(=O)c1ccccc1NC(=O)C1CC(=O)N(C(C)C)C1 (stereo not given) -3.43%
O=C(NN=C1CCCC1)c1cc(Cl)cc(Cl)c1O -9.28%
CC1=CCC2C(=O)N(c3ccc(C(=O)Nc4ccccc4Cl)cc3)C(=O)C2C1 (stereo not given) -3.11%
Cc1cc(C)n2nc(SCC(=O)Nc3ccccc3C)nc2n1 0.49%
O=C(NCc1cccnc1)c1nc(-c2ccccc2)n(-c2ccccc2)n1 -7.43%
O=C(NNC(=O)c1n[nH]c(=O)c2ccccc12)c1ccc(Br)cc1 -7.52%
O=c1[nH]c(=O)c2nnc(N/N=C/c3ccccc3F)nc2[nH]1 -4.72%
Nc1nc(SCC(=O)Nc2ccc([N+](=O)[O-])cc2)[nH]c(=O)c1NC(=O)c1ccc(Br)cc1 -2.39%
Cc1ccc(S(=O)(=O)N2CCN(C(=O)CCn3cncn3)CC2)cc1 -0.576%
COC(=O)c1ccc(C2C(Oc3ccccc3C)C(=O)N2CCc2ccc(OC)c(OC)c2)cc1 (stereo not given) -6.94%
CSCc1cc(N2CCOCC2)nc(SCc2ccc(Cl)cc2Cl)n1 -10.1%
Cc1ccc(/C=N/n2c(COc3ccccc3)n[nH]c2=S)s1 -4.26%
Cc1cccc(OC2CCN(Cc3nc(CC4CC4)no3)CC2)c1 -10.7%
COc1ccc(Cl)cc1NC(=O)C1CCN(C(=O)C2CC(=O)N(c3ccc(C)cc3)C2)CC1 (stereo not given) -4.9%
O=C(Nc1ccccc1C(=O)N1CCN(c2cccc(Cl)c2)CC1)C1=CSCCO1 -14.7%
COc1ccc(C(C(=O)NC(C)(C)C)N(CCc2ccccc2)C(=O)CCC(=O)Nc2cc(C)on2)cc1 (stereo not given) -5.68%
CN(C)c1ccc(N/C=C/C(=O)C(F)(F)F)cc1 -13.3%
CC1=N/C(=C\c2ccc([N+](=O)[O-])cc2)C(=O)N1c1ccc(Cl)cc1 -0.461%
CC(C)C1Nc2ccc(C(=O)N3CCN(c4ccccn4)CC3)cc2NC1=O (stereo not given) -6.86%
CCN(C(=O)CSc1nnc(-c2ccccc2)o1)c1c(N)n(Cc2ccccc2)c(=O)[nH]c1=O -5.21%
CCOc1ccc(CNC(=O)CCCn2nc(CC)n3c(cc4occc43)c2=O)cc1 -19%
Cc1cc2nc(SCCOC(=O)Nc3ccc(Cl)cc3)nc(C)c2cc1C -6.17%
CC(=O)N1c2ccc(S(=O)(=O)N3CCC(C(=O)NC4CCCCC4C)CC3)cc2CC1C (stereo not given) -8.1%
O=C1c2cccnc2C(=O)N1Cc1ccc(S(=O)(=O)N2CCN(c3ccc(Cl)cc3)CC2)cc1 -7.87%
O=C1C=C(c2ccc(Cl)c(C(F)(F)F)c2)C[C@@H](c2ccc(Cl)cc2)C1 -9.56%
COc1ccc(NC(=O)Cn2nnc(C(=O)NCc3cccs3)c2N)c(OC)c1 -0.749%
COc1ccc(CNCc2cc(C)c(OC)cc2C)c(OC)c1 -2.56%
Cc1ccc(S(=O)(=O)N2CCCC(C(=O)NC3CCCC3)C2)cc1Cl (stereo not given) -6.48%
CS(=O)(=O)c1ccc(N2CCN(c3ccccn3)CC2)c([N+](=O)[O-])c1 -8.56%
Cc1cc(NC(=O)c2ccccc2)c(Cl)cc1N -8.64%
COc1cccc(CNC(=O)CN2C(=O)CSc3ccc(S(=O)(=O)N4CCOCC4)cc32)c1 -5.82%
Cc1ccc(OCc2nnc(NC(=O)c3cccnc3)s2)cc1 -0.605%
Cc1cccc(CC(=O)NCC(=O)NCc2cc(=O)n(C)c(=O)n2C)c1 -8.84%
Cc1ccc(CNC(=O)CCNC(=O)N2CCn3c2nc2ccccc23)cc1 -3.49%
COc1ccc(-c2cc3c(=O)n(CC(=O)NCc4cccnc4)nc(C)n3n2)cc1 -5.13%
COc1cccc(CNC(=O)c2nnn(CC(=O)Nc3cc(Cl)ccc3C)c2N)c1 -6.45%
CCOc1cc(NC(=O)C2CC2)c(OCC)cc1NC(=O)c1cccc(F)c1 -9.28%
COc1ccc(N2C(=O)NC(NS(=O)(=O)c3ccc(Cl)cc3)(C(F)(F)F)C2=O)cc1 (stereo not given) -8.7%
Cc1ccccc1N1CCN(C2CCCN(C(=O)c3cnsn3)C2)CC1 (stereo not given) -2.71%
COC(=O)CSc1nc(NCc2ccccc2)nc(N(C)C)n1 -21.1%
Cc1ccccc1NC(=O)C1(C)Cc2ccccc2C(=O)O1 (stereo not given) -2.25%
CS(=O)c1ccc(-n2c(=O)n(Cc3ccccc3)c(=O)c3[nH]cnc32)cc1 (stereo not given) -2.3%
Cc1cc(C)cc(C(=O)NC(CC(N)=O)c2ccc(NCCN3CCCC3)c([N+](=O)[O-])c2)c1 (stereo not given) -3.23%
O=C(N/N=C/c1ccc[nH]1)c1sc2ccccc2c1Cl -4.67%
CCOc1cc(C(=O)NC2CC(C)(C)NC(C)(C)C2)cc(OCC)c1OCC -5.01%
CCOc1ccc(-n2c(SCC(=O)Nc3cc(C)on3)nc3c(c2=O)SCC3)cc1 -4.47%
N#Cc1nc(-c2ccccc2)oc1N1CCN(C(=O)c2ccco2)CC1 -13.5%
CCN(CC)c1ccc(C(=O)OCC(=O)N2CCCC2)cc1 -7.98%
Cc1ccccc1NC(=O)Cc1nc(COC(=O)c2cccc([N+](=O)[O-])c2)cs1 -2.22%
N#Cc1nc(Cc2cccc3ccccc23)oc1NCc1ccc2c(c1)OCO2 -8.9%

Potency, active:
N#C/C(=N\Nc1ccc(Cl)c(Cl)c1)C(=O)C1CC1 6.01 µM
COc1ccc(/C=C2\CC/C(=C\c3ccc(OC)c(OC)c3)C2=O)cc1OC 19 µM
COc1ccc2cc(/C=C3\SC(=S)NC3=O)c(N3CCOCC3)nc2c1 3.38 µM
CC1CCCCN1C(=O)CSCC(=O)Nc1nc(-c2cccs2)cs1 (stereo not given) 30.1 µM
COc1cccc(CN(C)C(=O)CNC(=O)c2ccc(-c3ccccc3)cc2)c1OC 26.9 µM
O=c1/c(=C/c2ccc(O)c([N+](=O)[O-])c2)sc2nc3ccccc3n12 3.79 µM
CS(=O)(=O)c1ncc(Cl)c(C(=O)Nc2ccc3ccccc3c2)n1 30.1 µM
COc1ccc(C(NC(=O)c2c(F)c(F)c(F)c(F)c2F)c2ccccc2)cc1 (stereo not given) 26.9 µM
O=C(Nc1nc(-c2cccs2)c(-c2cccs2)s1)C1CCCC1 19 µM
CCOC(=O)c1c(NC(=O)/C=C/C(=O)O)sc(C)c1-c1ccc(C)c(C)c1 23.9 µM
Cc1cccc(OCCCCc2c(C)n[nH]c2C)c1C 30.1 µM
O=C(Nc1cc(S(=O)(=O)N2CCCCC2)ccc1Cl)c1ccccc1NS(=O)(=O)c1ccc(F)cc1 7.57 µM
O=C1NC(=S)S/C1=C\c1ccc(SCc2ccccc2)o1 6.01 µM
O=C(Nc1ccc(Cl)c(S(=O)(=O)N2CCOCC2)c1)c1ccc(OCC2CCCO2)cc1 (stereo not given) 15.1 µM
Cc1nn(Cc2ccccc2)c(C)c1NC(=O)c1noc2c1CCc1ccccc1-2 37.9 µM
C/C(=N\NC(=O)c1cccc(Cl)c1)C1C(=O)c2ccccc2C1=O 12 µM
O=[N+]([O-])c1ccc(NC(=S)NCc2ccc(F)cc2)cc1 9.53 µM
COc1ccc(OCC(=O)NC(=S)Nc2ccc(N3CCOCC3)c(Cl)c2)cc1 19 µM
O=C1S/C(=C\c2ccc(O)c([N+](=O)[O-])c2)C(=O)N1c1ccccc1Cl 9.53 µM
CCc1cc2c(NCc3ccccc3)nc(C)nc2s1 23.9 µM
O=C(c1ccco1)N1CCN(c2ncnc3c2nnn3Cc2ccccc2Cl)CC1 30.1 µM
COc1cccc(CN(C)C(=O)c2ccc(OCC(=O)Nc3cccc(C(F)(F)F)c3)c(OC)c2)c1 23.9 µM
CC[n+]1ccc(/C=C/c2ccc(N(C)C)cc2)c2ccccc21 26.9 µM
COc1cc(NS(=O)(=O)c2ccc(C)cc2C)cc(OC)c1OC 37.9 µM
O=C1C=CC(=O)N1CCCCCCN1C(=O)C=CC1=O 37.9 µM
COc1cc(C(C)=O)ccc1OCC(=O)Nc1ccc(C)c(S(=O)(=O)N2CCCCCC2)c1 19 µM
O=C1C(Nc2ccc(O)cc2)=C/C(=N/S(=O)(=O)c2cccs2)c2ccccc21 30.1 µM
CCC(=O)OCCNc1cc(Sc2nc3ccccc3[nH]2)c2nonc2c1[N+](=O)[O-] 23.9 µM
C=C(C)C(=O)OCC(O)COc1ccc(C(C)(C)c2ccc(OCC(O)COC(=O)C(=C)C)cc2)cc1 (stereo not given) 21.3 µM
O=C(COc1ccc(Cl)cc1Cl)Nc1ccc(C(=O)Nc2ccccc2C(=O)O)cc1 23.9 µM
Cc1cc(=O)[nH]c(SCC(=O)Nc2ccc(Br)cc2)c1C#N 7.57 µM
CC(=O)Oc1c(I)cc(I)cc1C(=O)Nc1ccc(Cl)cc1 1.9 µM
O=[N+]([O-])c1ccc(N=Nc2c(Cl)cc(O)cc2Cl)cc1 1.51 µM
Cc1ccc(/C=C/C(=O)Nc2ccc(Oc3ccccc3)cc2)o1 23.9 µM
N#Cc1c(SCc2c(Cl)cccc2Cl)nc(N)[nH]c1=S 19 µM
CC(=O)OCCNc1cc(Sc2nc3ccccc3[nH]2)c2nonc2c1[N+](=O)[O-] 26.9 µM
N#Cc1c(Cl)nsc1NC(=O)c1ccccc1 7.57 µM
CC(=O)c1cccc(NS(=O)(=O)c2cc(-c3cnc(C4CC4)o3)ccc2C)c1 21.3 µM
Cc1ccc(NS(=O)(=O)c2cc(C(=O)Nc3cccc([N+](=O)[O-])c3)ccc2C)cc1 21.3 µM
CCCCN1C(=O)c2ccc(C(=O)Nc3ccc(C)c(S(=O)(=O)N(C)C)c3)cc2C1=O 23.9 µM
COc1cccc(NC(=O)Nc2nc(-c3ccc(OC)c(OC)c3)cs2)c1 15.1 µM
Cc1ccc(-c2nc3ccc(C(=O)O)cc3nc2-c2ccc(C)cc2)cc1 23.9 µM
